# Laboratory results as given in publication PMC4336329 (PLoS ONE, 2015).
# Hit rate of the full screen: of about 310,000 compounds, about 14,000 (4.5%) showed an effect of 50% or more. The effect is printed as a negative number. For the sample, strong results were picked, then their nearest neighbours and some compounds at random.
# Target: human ether-à-go-go-related gene (hERG) potassium channel (human, UniProt Q12809)
# Experiment: primary screen, population patch clamp on CHO cells stably expressing hERG; higher = less effect of the substance
# 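Note: peak tail current of the secondary pulse compared with the same well before compound.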
# Chain of human ether-à-go-go-related gene (hERG) potassium channel (Q12809 whole entry, looked up): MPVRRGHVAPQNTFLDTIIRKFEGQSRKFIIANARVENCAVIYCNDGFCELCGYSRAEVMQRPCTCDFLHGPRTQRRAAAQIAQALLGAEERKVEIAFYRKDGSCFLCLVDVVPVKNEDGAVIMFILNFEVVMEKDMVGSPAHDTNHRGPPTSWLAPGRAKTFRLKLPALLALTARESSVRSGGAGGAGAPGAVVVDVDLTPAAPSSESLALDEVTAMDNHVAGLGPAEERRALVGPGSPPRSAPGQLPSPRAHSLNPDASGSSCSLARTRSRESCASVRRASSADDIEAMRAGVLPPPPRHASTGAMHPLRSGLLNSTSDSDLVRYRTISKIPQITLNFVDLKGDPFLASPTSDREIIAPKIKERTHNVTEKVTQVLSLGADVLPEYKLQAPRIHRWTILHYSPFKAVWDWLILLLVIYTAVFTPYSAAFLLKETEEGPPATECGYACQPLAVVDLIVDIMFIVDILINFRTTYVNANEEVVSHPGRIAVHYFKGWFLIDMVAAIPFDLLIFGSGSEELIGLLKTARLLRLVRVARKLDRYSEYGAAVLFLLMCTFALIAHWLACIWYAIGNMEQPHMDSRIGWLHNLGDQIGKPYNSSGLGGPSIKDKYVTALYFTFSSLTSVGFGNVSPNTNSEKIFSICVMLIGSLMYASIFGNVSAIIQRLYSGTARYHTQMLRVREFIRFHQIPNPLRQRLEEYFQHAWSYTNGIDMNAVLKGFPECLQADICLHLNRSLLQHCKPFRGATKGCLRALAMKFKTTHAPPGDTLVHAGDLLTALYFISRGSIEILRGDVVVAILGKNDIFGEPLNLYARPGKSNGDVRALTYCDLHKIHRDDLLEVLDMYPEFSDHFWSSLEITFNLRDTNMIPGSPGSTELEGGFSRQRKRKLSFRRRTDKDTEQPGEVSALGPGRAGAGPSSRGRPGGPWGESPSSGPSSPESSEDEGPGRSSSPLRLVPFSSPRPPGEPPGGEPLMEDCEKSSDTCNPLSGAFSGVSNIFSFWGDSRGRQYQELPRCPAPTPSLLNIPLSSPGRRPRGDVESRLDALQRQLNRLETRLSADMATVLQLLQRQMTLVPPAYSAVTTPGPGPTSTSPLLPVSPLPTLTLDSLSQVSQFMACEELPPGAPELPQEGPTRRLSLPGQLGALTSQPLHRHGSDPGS
row,SMILES,"hERG current change (%, negative = inhibition) at 10uM"
1,O=C(NCC(c1ccco1)N1CCc2ccccc21)c1ccccc1F (centres unmarked),-19.8%
2,CC1(C)CC(NC(=O)Nc2ccc([N+](=O)[O-])cc2)CC(C)(C)N1,9.76%
3,CC(=O)c1cccc(N(C(=O)c2csnn2)C(C(=O)NC2CCCC2)c2ccccc2)c1 (centres unmarked),-18.5%
4,CC(C)(C)C(=O)Nc1nnc(SCC(=O)NCc2cccs2)s1,16.3%
5,Cn1nccc1CNC(=O)c1ccnn1C,14.9%
6,COC(=O)c1nc2ccccn2c1F,13.2%
7,COc1cccc(NC(=S)NNC(=O)CCn2cc([N+](=O)[O-])cn2)c1,-2.61%
8,COc1cccc(NC(=O)CSc2nc(=O)n(CCN(C)C)c3c2CCCC3)c1,-49.9%
9,Cc1oc2c(c1C(=O)NCc1cccnc1)C(=O)c1ccccc1C2=O,-47%
10,CNC(=S)N/N=C/c1cn(CCOc2cccc(OC)c2)c2ccccc12,3.42%
11,CCCCc1cc(=O)oc2cc(OCC(=O)N3C[C@H]4C[C@@H](C3)c3cccc(=O)n3C4)c(Cl)cc12,-62.5%
12,[N-]=[N+]=NCCN1CCN(CCc2ccccc2)CCC1=O,9.16%
13,Cc1sc2ncnc(NCc3cccs3)c2c1C,-61.7%
14,O=c1cc(CN2CCN(S(=O)(=O)c3ccc4c(c3)OCCO4)CC2)c2ccc(O)cc2o1,-4.32%
15,CCC(NC(=O)C1CCC1)c1ccccc1 (centres unmarked),12.6%
16,COc1ccc(/C=C(\NC(=O)c2ccc([N+](=O)[O-])cc2)C(=O)NCCN2CCOCC2)cc1,-70.7%
17,CCOC(=O)Cn1c(=N)n(Cc2ccccc2F)c2ccccc21.Cl,-28.3%
18,CCCOc1ccc(C(=O)C(CN2CCCC2)c2ccccc2)cc1.Cl (centres unmarked),-65.8%
19,COc1ccccc1OCc1nnc(SCC(=O)NCc2ccco2)n1-c1ccccc1,-9.19%
20,C[N+]1(CC(=O)Nc2ccc(F)cc2)CCN(C(=O)c2ccco2)CC1.[Cl-],13.2%
21,CCCc1cc(=O)oc2cc(C)cc(OCC(=O)NC3CCN(Cc4ccccc4)CC3)c12,-10.3%

row,SMILES,"hERG current change (%, negative = inhibition) at 10uM"
1,O=C(c1ccc(Cl)cc1[N+](=O)[O-])N1CCN(c2ccccn2)CC1,-34%
2,Cc1ccc(NC(=O)C(C)Sc2nnc(-c3cccnc3)n2-c2ccccc2)cc1 (centres unmarked),-81.4%
3,O=C(N/N=C/c1cccc(O)c1)c1ccc(COc2cccc3cccnc23)cc1,22.8%
4,O=C(Nc1ccccc1)NC1CCN(Cc2c(F)cccc2Cl)CC1,7.91%
5,OC(CNCc1ccccc1)(c1ccccc1)c1ccccc1,-9.7%
6,CC1CC(C)CN(S(=O)(=O)c2ccc3c(c2)oc(=O)n3CC(=O)N(C)Cc2ccccc2)C1 (centres unmarked),7.04%
7,O=C(NCCc1ccccc1)c1ccc(-n2cnnn2)cc1,-4.78%
8,CCOC(=O)/C=C1\SCC(=O)N1CC(=O)Nc1ccccc1OC(F)F,18.8%
9,CC(C(=O)O)n1nc2ccccc2n1 (centres unmarked),21.4%
10,CCc1ccc(OCCOCC(O)CN2CCN(Cc3ccc(Cl)cc3)CC2)cc1.Cl (centres unmarked),-73.5%
11,O=C(NC1CCCCC1)c1cc(C2CC2)nn1-c1ccccc1,-51.2%
12,Cc1cccc(NC(=O)CSc2nnnn2-c2cccnc2)c1,-6.57%
13,O=c1c2[nH]c3ccc(Br)cc3c2ncn1Cc1ccncc1,-4.79%
14,COc1cc(NC(=O)COc2ccc(-n3ccnc3)cc2)cc(OC)c1,-51.3%
15,CCCCCCCNC(=O)C1(CC2CC(c3cccc(Br)c3)=NO2)CCN(C(=O)CCCCCBr)CC1 (centres unmarked),-82.7%
16,O=C(NCCc1cccs1)C1CC(c2cccc([N+](=O)[O-])c2)=NO1 (centres unmarked),-23.5%
17,CCCCN1C2CCCC1CC(NC(=O)c1cccc(OC)c1)C2 (centres unmarked),-19.3%
18,CCOC(=O)c1cccc(C(=O)Oc2ccccc2)n1,14.6%
19,C/C(=N\Nc1nnc2c3ccccc3n(C)c2n1)c1ccc(C)o1,-52.4%
20,O=C(COc1ccccc1)NC1CCCCCCC1,-4.51%
21,Cn1c(C(=O)N[C@@H](Cc2ccccc2)C(=O)NCCC(=O)O)cc2cc(Cl)ccc21,0.651%

row,SMILES,"hERG current change (%, negative = inhibition) at 10uM"
1,CCOC(=O)c1ccc(NC(=O)CC2C(=O)N(c3ccc(F)cc3)C(=O)N2CCC(C)C)cc1 (centres unmarked),-8.43%
2,CCc1cc2c(N3CCN(C)CC3)ncnc2s1.Cl,-29%
3,O=C(CSc1ccc2nnc(-c3ccccn3)n2n1)Nc1ccccc1F,-14.7%
4,CN1CCN(Cc2nc3ccccc3c(=O)n2Cc2nc(-c3ccccc3F)cs2)CC1,-71%
5,Cc1oc(-c2ccc(Cl)cc2)nc1CN1CCC(C(=O)N2CCc3ccccc3C2)CC1,-74%
6,Clc1ccc(SCCCCN2CCOCC2)cc1.O=C(O)C(=O)O,-22.5%
7,Cc1ccc(C(=O)OCC(=O)Nc2cccc(S(=O)(=O)NC3=NCCCCC3)c2)c(C)c1,-15.4%
8,O=C(CSc1nnc2ncccn12)Nc1cccc2ccccc12,5.09%
9,CC(C)N1C(=O)CC(Nc2ccc(N3CCOCC3)cc2)C1=O (centres unmarked),2.64%
10,CCN(CCCNC(=O)COc1cc(=O)n(C)c2ccccc12)c1ccccc1,-41.3%
11,CCCCCn1c(NCc2ccco2)nc2ccccc21,-74.8%
12,CCCCC(=O)N/N=C/c1c(O)n(CCc2ccccc2)c(=O)[nH]c1=O,18.3%
13,Br.C=CCn1c(=N)n(CC(=O)c2ccc(OC)cc2)c2ccccc21,-43.7%
14,COC(=O)C1=C(c2ccc(F)cc2OCc2ccccc2)C[C@@H]2CC[C@H]1N2C(=O)NCCO,3.42%
15,CCOc1ccc2nc(NCCNC(=S)NCCCN(C)C)c(C#N)cc2c1,1.89%
16,O=C(COc1ccccc1)NC1CCSc2ccccc21 (centres unmarked),0.0355%
17,O=C(CSc1nnc(-c2cccs2)o1)N1CCc2ccccc21,-10.5%
18,Cc1nc(SCC(=O)NC(=O)NC(C)(C)C)nc(C)c1C,-8.95%
19,CSCCC(NS(=O)(=O)c1ccccc1)C(=O)OCc1nc2ccsc2c(=O)[nH]1 (centres unmarked),2.87%
20,N#Cc1ccsc1NC(=O)C1CCN(S(=O)(=O)c2cccs2)CC1,-20.2%
